# Experimental data published in PubChem BioAssay (NCATS).
# Records with an inconclusive call do not appear. Unmarked numbers belong to inactive results. Active and inactive are the calls of the source. Calls come from the whole dose curve.
# Assay: Cytotoxicity counterscreen for inhibitors of SARS-CoV-2 cell entry (AID 1645845); note: nearly all actives have a fitted effect of over 50% in size
# Conditions: cell viability (SARS-CoV-2 entry assay cells); series mostly up to 57.1 µM; activity change, negative = cytotoxicity: at the top concentration
# In short: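 HEK293-ACE2 cells (Expi293F stably expressing human ACE2) seeded overnight, then compound for 1 h plus 48 h at 37C. Viability as ATP content by luminescence; normalized to wells with cells and media-only wells.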
# % is set by controls: 0 for no effect and ±100 for the full control effect; potency is the fitted concentration of half-maximal effect.
Structure (SMILES),outcome,"activity change, negative = cytotoxicity",Potency
Cc1ccc(/C(=C\CN2CCCC2)c2ccccn2)cc1,inactive,–,–
OC[C@@H](O)[C@H](O)[C@H](O)[C@@H](O)CO,inactive,–,–
CC(C)C(=O)Nc1cccc(C2CN3CCSC3=N2)c1 (stereo unspecified),–,2.1%,–
Oc1ccc(CCNCCCCCCNCCc2ccccc2)cc1O,–,-4.56%,–
CC(C(O)c1ccc(O)cc1)N1CCC(Cc2ccccc2)CC1 (stereo unspecified),inactive,–,–
CC/C(=C(/CC)c1ccc(O)cc1)c1ccc(O)cc1,–,–,inactive
C[C@H](N)[C@H](O)c1cccc(O)c1,inactive,–,–
O=C(CCCN1CCC(O)(c2ccc(Br)cc2)CC1)c1ccc(F)cc1,–,-18.6%,–
O=C(Nc1ccc(S(=O)(=O)N2CCOCC2)cc1)c1cc(Cl)ccc1NS(=O)(=O)c1ccc(Cl)s1,inactive,–,–
CN1CCC(=C2c3ccccc3CCc3cccnc32)CC1,inactive,–,–
O=C(OCC(O)CO)c1ccccc1Nc1ccnc2c(C(F)(F)F)cccc12 (stereo unspecified),–,-4.15%,–
COCc1c(C(C)C)nc(C(C)C)c(/C=C/[C@@H](O)C[C@@H](O)CC(=O)O)c1-c1ccc(F)cc1,–,-21.2%,–
O=c1[nH]c(=O)c2[nH]c(=O)[nH]c2[nH]1,inactive [at 11.3 µM],–,–
O=C1NCCN1CCN1CCC(c2cn(-c3ccc(F)cc3)c3ccc(Cl)cc23)CC1,–,–,28.2 µM (active)
CC(C)=CCOc1ccc(/C=C/C(=O)c2ccc(OCC=C(C)C)cc2OCC(=O)O)cc1,inactive,–,–
O=C1OC(c2ccc(O)cc2)(c2ccc(O)cc2)c2ccccc21,inactive,–,–
NC(=O)CCCCC1CCSS1 (stereo unspecified),–,1.22%,–
O=C1OC2(c3ccccc31)c1cc(I)c(O)c(I)c1Oc1c2cc(I)c(O)c1I,inactive,–,–
Oc1cccc(-c2c3nc(c(-c4cccc(O)c4)c4ccc([nH]4)c(-c4cccc(O)c4)c4nc(c(-c5cccc(O)c5)c5ccc2[nH]5)CC4)C=C3)c1,–,-7%,–
Oc1ccc(O)cc1,–,0.129%,–
CCCCN(CCCC)CC(O)c1cc(Cl)cc2c1-c1ccc(Cl)cc1/C2=C/c1ccc(Cl)cc1 (stereo unspecified),–,1.17%,–
